The source of these data is PubChem BioAssay AID1508600 (Functional Genomics Laboratory (NCATS/FGL), 2020).

The campaign covered roughly 53,000 sequences. About 3,700 (7%) were called active. This is one part of a sample in which actives are shown more often than they occur.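 How the source made its calls: active means gene knockdowns whose robust z-score for IL-1 alpha signal is at least 2 or at most -2, so actives lie on both sides; inactive means the rest.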

The experiment can be described thus: Components of the Cytosolic LPS Sensing Pathway: Gene Identification via Genome-wide siRNA Screen.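 Further: robust z of the log signal after scaling to non-targeting control siRNA wells of the plate.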 Particulars: RAW264.7 macrophages, IL-1a HTRF, actives lie on both sides, screened at 100 nM (by protocol), cells primed 5 h with Pam3CSK4 first. Summed up:
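Three distinct siRNAs per gene were tested singly at 100 nM in RAW264.7 macrophages. Following Pam3CSK4 priming and 24 hour LipidA transfection, IL-1a secretion was read by HTRF.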
GGUUUCAUUUGGAUUUGCATT against Glyr1: the z-score is 0.491 (inactive).
Regarding CGAUCCUCAUCUUUAUAUATT against Agbl1, the z-score is -0.33 (inactive).
GGUCUUCAGACCAGAAACATT against Hsd3b2: the z-score was -3.19 (active).
As for GGAGCAUCUAUGAUUACAATT against Iqcg, the z-score is 3.24 (active).
On to GCAUGUGAUUACCUUUGUATT against Btbd10, for which the z-score was 0.633 (inactive).
Under GGAGUUUGGGAACACUUUGTT against Apoc1 stands 0.617 (inactive); under GCCACCAGUGAAUAAUACATT against Hyal6, 0.459 (inactive); under GGUGAUGAUGAUGGGCAACTT against Cdkn2a, 2.02 (active).
To GGGCAAUGAUUUCGCCUUCTT against Ninj1 belongs 0.337 (inactive); to GCAGUUUCUAAUGAAGGUUTT against Ppp2r5a, 0.416 (inactive); to CCAAUGUGCUCAUGCUCUATT against Nodal, 1.06 (inactive).
To GUACACUCAGGCUGAGGGUTT against Acyp1 belongs 0.0397 (inactive); to GGGACAGGUUGAGGUCUAUTT against Vmn1r233, 2.01 (active); to GGACUUUCGUGAGAGAUUUTT against Fpr2, 1.16 (inactive).
With GCCAAUGCCCUUGUGCAAATT against Olfr344, the z-score was 0.301 (inactive).
As for CCAAGUCUUUGCCUACGUGTT against Dsn1, the z-score was 2.39 (active).
Consider GAUGUGUUAACUACACCGATT against Pyy, for which the z-score is 0.983 (inactive).
To GGGAAAGUCGAGCUUUUUCTT against Ifi44l belongs 0.0658 (inactive); to GGUCUGUCUCCAGAUUGCUTT against Olfr56, -1.73 (inactive); to CCUGAAUUAUGUGUAACUUTT against Ywhab, -0.819 (inactive).
Regarding GCGAUAUUUCAAGAGAAGCTT against Evc2, the z-score is -0.372 (inactive).
Turning to GGAGAACCGUAACAACAACTT against Cacna1a, the z-score is 0.692 (inactive).
With GCUGUGAUCAGGACGAGAATT against Stx2, the z-score was 0.187 (inactive).
To CCGUGGGUUUUUUGAAUCUTT against Slc6a1 belongs 2.63 (active).
To GGAUCCUGGAUAAUCUGGGTT against Plscr1 belongs -1.35 (inactive); to GGGAUCUUACAUGCCACCATT against Olfr1231, -0.000779 (inactive); to GCUUUUCAUACCUGUUUCCTT against 9930111J21Rik2, -0.227 (inactive).
In the case of GGACUUUGUCAACCAUGUCTT against Fbxl5, the z-score is -0.0144 (inactive).
As for GGCCACCAAGAAAUUCAAATT against Cd22, the z-score is 4.16 (active).
To GGAUUUCUGUGGAGAUGGGTT against Cchcr1 belongs 0.444 (inactive); to GCACUGCCAGAGGUUCUGUTT against U90926, -0.107 (inactive); to CCCACUGAUGAUUACGUUCTT against Irf5, -0.247 (inactive).
Under AACAGAUCUUCUCUGGUCCTT against Klra15 stands -2.47 (active); under GGAAAACAAGUGGAAAGGGTT against C130071C03Rik, 1.54 (inactive); under CCAGACAUCGUGCUUUACATT against Chrna3, 1.42 (inactive).
To GUACAUUUGCUGGAGCCUCTT against Hps6 belongs 0.395 (inactive); to GGUUCAACUCUCUUUUUGATT against Atp8b5, 0.347 (inactive).
In the case of GGAUGUUCCAUUUCUAAGCTT against Zfp30, the z-score is -3.76 (active).
Take CCACAGGGACAACAAACUATT against Arid3b: the z-score is 0.0513 (inactive).
Under CCAUUAUGGACAAUAAGAGTT against Rnf8 stands 0.396 (inactive); under GGCUGUUGAACAGGUUAUCTT against Mis12, 0.645 (inactive).
Under GGAAGAGGUGAAUGAUAAATT against Bmi1 stands 1.51 (inactive).
To GGAGUCUGUGAACAAUCUCTT against Mx2 belongs 0.0232 (inactive); to GGAAGCCAUUAUACAUGACTT against Uvrag, -0.261 (inactive); to GGGAGAUGCAACAACAAGATT against Epx, -0.847 (inactive).
As for GGAAAUGUUUACCUGCCAUTT against Zfp512, the z-score is 2.32 (active).
Under GCUCUCCAUUACGUGCUUGTT against Rrp9 stands 1.39 (inactive).
To CGUGUUCUAUGAUGGUAAUTT against Selenoo belongs -0.197 (inactive); to GCAAGGUCAAUCAAUCGUATT against Taar1, 0.548 (inactive).
To GGGCCAGCAUGUUAUCUGUTT against Kat8 belongs -0.8 (inactive); to GGACGGUAACAACUACAAUTT against Polg, 1.63 (inactive).
Consider GGCCAGGUAUAAAUAUAUATT against Dusp8, for which the z-score is 4.51 (active).
Under GGAGCAGAUGAGAUCCAAGTT against Cdc42se1 stands -0.256 (inactive); under GGUGAUGCGCCUGAAGGAUTT against Ntng2, -0.668 (inactive).
Consider CGUAAACACUCCUAACUUUTT against Hif1a, for which the z-score is -0.543 (inactive).
Under GGCCUCUAUCUUCCAACAATT against Tent4a stands -2.06 (active); under GGCUUCAAAGGCAAAGUUCTT against Fbf1, -1.5 (inactive).
As to GGCUGCAUGGUACAGAUCUTT against Olfr463, the z-score was -2.33 (active).
On to GGAUUUCAGCGAAGUGUACTT against Mapk11, for which the z-score was -0.395 (inactive).
For the sequence CGUUCAUAUAGAGAACUGUTT against Naip1, the z-score was 0.699 (inactive).
To CCAAGAUCGAUCAUUUUGGTT against Gm527 belongs -0.794 (inactive); to GGUGAUUCACAUACUUUAUTT against Vps54, 0.612 (inactive).
To GCGGUUAUAAUGGGACCAUTT against Kif15 belongs 3.21 (active); to GCACUUUAAGAGACAAUGUTT against Gpr63, 0.302 (inactive).
Under GGCAAUUCUCUGUAUCCACTT against Cyp2d34 stands -0.358 (inactive); under GGAAAGGACAAGAAAAUUUTT against Strn, -2.03 (active); under GGGCCACAGGAUCUCACUUTT against 1700009J07Rik, -1.88 (inactive).
On to GGAGGAGUUUCGCUACGGATT against Sars2, for which the z-score is -0.00587 (inactive).
On to GCUAGAAAAAAAUCAGUUGTT against Eif2a, for which the z-score is 0.6 (inactive).
Under “GGGCAGAAAAUCAUUUGUUTT against Anxa11” stands 0.0839 (inactive).
Consider GCCUACAUAACCUUAAUAUTT against Slc4a10, for which the z-score was 2.2 (active).
With GGUUUCUUCUUCUGUUCAUTT against Ostc, the z-score is 1.13 (inactive).
To GCUGCACGAUCGGAAUGGUTT against Ssh1 belongs -0.678 (inactive); to CCUUCUACUAAUCAAGAGATT against Sparc, -0.578 (inactive); to GCAUUUUUCGUUAGGAAAATT against Esco2, 3.13 (active).
GCUUGAUCGAAGAAAGACATT against Tdrd3: the z-score was 0.709 (inactive).
To GGAUUUUGCCUAAAAUACATT against Sephs1 belongs 0.179 (inactive); to CCAUCUAUCAACUUCUACATT against Sat1, -0.34 (inactive); to GGACUGUGAACAACUUUCGTT against Tcim, -1.07 (inactive).
Regarding GGUUUAUAUCCGUACACCUTT against Sp2, the z-score was 1.97 (inactive).
To GGAGAAACAGAAGUAUUGATT against Nsa2 belongs -0.559 (inactive); to GGCAAAGUUGCCAGAUGAATT against Mettl23, 2.42 (active).
Under GCUAUCUCCACUCUGAGUCTT against Spryd4 stands -0.342 (inactive); under GGUCUUCCAGAACAAUUACTT against Prtn3, 0.439 (inactive).
Turning to GCUUUACCUGCUCAGAAGCTT against Olfr520, the z-score was -2.26 (active).
As to GGACCAUCUCUGAUGAACCTT against Fhdc1, the z-score is 0.439 (inactive).
To GGAUCUGAAGGAAUACUUUTT against Lmf1 belongs 1.69 (inactive); to GGCAAAGACAAGAAGCUGUTT against Drap1, -0.445 (inactive).
To CUGUAUGUUAUCUCUACACTT against Olfr1513 belongs 0.469 (inactive); to GGUUAAACUUGGUGAAUUATT against Kcnj16, 0.901 (inactive).
Take GGCUGUGAUCUCCUGGCUUTT against Rnft2: the z-score is -1.46 (inactive).
On to GGAAACUGCAUUCAAGCCATT against Apod, for which the z-score is -0.191 (inactive).
Under “GCUUAGUGACCAUCUCCGUTT against Epop” stands 0.236 (inactive); under CCAGUUCAGAGAUUAUCUUTT against Olfr826, -2.13 (active).
To GGUCAACAGAAUGAAAAAUTT against Runx1t1 belongs -0.211 (inactive); to GGUGAAAUCCUGAUGUUUUTT against Vps33b, 0.301 (inactive).
Under GGCUAUCACACAGCAUAGATT against Rdh7 stands 1.57 (inactive); under GGUUGAAAAUGGAAGAGUATT against Mbnl2, -2.27 (active); under CGAUUGACUUAAGAUUCAGTT against Hlf, -0.612 (inactive).
Consider GGAGAUCUUAGAGAAAUUATT against Pak1, for which the z-score was -0.956 (inactive).
In the case of CGCAACAGCUAGGAUUUUUTT against Me1, the z-score was 0.193 (inactive).
To GGACAAUCCAUAAGUUAAATT against Scai belongs 0.22 (inactive).
GGCAGUAUCAAAGAAAUUGTT against Rps6ka3: the z-score is 3.43 (active).
For the sequence GGAAUUUAUUCACCCAGACTT against Sirt2, the z-score is -1.51 (inactive).
Regarding GGAGGGAAUGAAAAGUCAATT against Stard7, the z-score was 2.09 (active).
To GGAGACACAUAGGUGUAAATT against H2-T23 belongs 0.458 (inactive); to GGACUUAUCACUAUUUGCATT against Dlgap3, 0.782 (inactive); to CGACUCCAUGUGGACUUAUTT against Gca, -1.16 (inactive).
